In the supplement of paper PMC13380429:

System: Vero E6 infected with SARS-CoV-2
Assay: inhibition of SARS-CoV-2 cytopathic effect; higher = more antiviral protection, active = above 15
Details: 48 h

Measured: inhibition of SARS-CoV-2 cytopathic effect

Oc1ccc2c3c1O[C@H]1c4[nH]c5ccccc5c4C[C@@]4(O)[C@@H](C2)N(CC2CC2)CC[C@]314 [naltrindole]
inactive: 1 nM 1.74% | 8.33 nM 3.59% | 100 nM 1.09% | 833.33 nM 0.82% | 10000 nM -3.58%

O=C(Nc1ccccc1)N[C@H]1C[C@H](C(=O)O)Nc2cc(Cl)cc(Cl)c21
inactive: 1 nM -0.64% | 8.33 nM -2.48% | 100 nM 0.61% | 833.33 nM -0.05% | 10000 nM 0.62%

Cc1c(N)nc([C@H](CC(N)=O)NC[C@H](N)C(N)=O)nc1C(=O)N[C@H](C(=O)N[C@H](C)[C@@H](O)[C@H](C)C(=O)N[C@H](C(=O)NCCc1nc(-c2nc(C(=O)NCCCNCCCCN)cs2)cs1)[C@@H](C)O)[C@@H](O[C@@H]1O[C@@H](CO)[C@@H](O)[C@H](O)[C@@H]1O[C@@H]1O[C@H](CO)[C@@H](O)[C@H](OC(N)=O)[C@@H]1O)c1cnc[nH]1 [bleomycetin]
inactive: 1 nM 5.02% | 8.33 nM -0.49% | 100 nM -7.1% | 833.33 nM -8.93% | 10000 nM -22.7%
